# Laboratory results from PubChem BioAssay AID624483 (NMMLSC, 2012).
# Out of some 360,000 compounds screened, about 11,000 (3.1%) were called active. Inconclusive results (about 2%) are left out. The sample holds actives, similar compounds and a random draw of the others, so the mix is not that of the screen. No stated cut-off is given here; in the data, active means fluorescence intensity above about 16000; inconclusive means no clear call, values can overlap the other calls; inactive means below that.
# Test: counter-screen for toxin protease inhibitors: compound fluorescence, primary screen, artefact control for toxin protease inhibitor project, biochemical, multiplex microsphere, HTS (AID 624483)
# Conditions: compound autofluorescence counterscreen, microsphere flow cytometry; stronger effect = higher value
row,Compound,fluorescence intensity
1,Nc1nonc1-c1nc2ccccc2n1CCC(=O)O,23600 (active)
2,O=C(Cc1coc2ccc3ccccc3c12)NCc1cccs1,1980 (inactive)
3,Cc1cc(C)cc(-c2nnc(SCC(=O)NC3CC3)o2)c1,8900 (inactive)
4,Cc1ccccc1Nc1nc(N)nc(CSc2ccccc2)n1,2510 (inactive)
5,COc1cc(C(=O)NCc2ccc3c(c2)cc(C)n3C)cc(OC)c1OC,3720 (inactive)
6,CC(=O)Nc1ccc(S(=O)(=O)N2CCN(S(=O)(=O)c3cccs3)CC2)cc1,6050 (inactive)
7,Cc1ccc(-c2c[n+](CC(=O)Nc3ccccc3)c3n2CCC3)cc1,3860 (inactive)
8,CCCC(=O)N1CCC1(C)C(=O)NCc1ccc(SC)cc1 (stereo unspecified),4000 (inactive)
9,CS(=O)(=O)c1cccc(-c2ccc3nncn3c2)c1,3880 (inactive)
10,COc1ccccc1-n1cnc2cc(NS(=O)(=O)c3ccccc3)ccc21,3550 (inactive)
11,CC(=O)c1cc(NC(=O)c2ccccc2)c(=O)oc1/C=C/N(C)C,24500 (active)
12,Cc1nc(C(F)(F)F)ccc1C(=O)N1CCC1(C)C(=O)NS(=O)(=O)c1ccc(F)cc1F (stereo unspecified),3750 (inactive)
13,COc1nc(Oc2ccc(=O)n(C)n2)nc(N(C)C)n1,2790 (inactive)
14,CCOc1ccc(NC(=O)Nc2ccc(N(C)C(C)=O)cc2)cc1,4350 (inactive)
15,CCCCN1CC(N2CCN(Cc3cccc(C)c3)CC2)CS1(=O)=O (stereo unspecified),6580 (inactive)
16,Cc1ccc(C(=O)Nc2sc(Cc3ccc4c(c3)OCO4)c(C)c2C(N)=O)cc1,5510 (inactive)
17,CCCCNc1nc2c(c(=O)[nH]c(=O)n2C)n1CCOc1ccccc1,20600 (active)
18,CC1(C(=O)O)CCCN(C(=O)/C=C/c2ccccc2)C1 (stereo unspecified),3760 (inactive)
19,CCOC(=O)[C@H]1[C@H]2COc3ccc(Cl)cc3[C@@H]2N2C(=O)c3cc(C)ccc3NC(=O)[C@@]12C,3320 (inactive)

row,Compound,fluorescence intensity
1,Cc1cccc(C)c1Cn1c(C)c(C(=O)NCc2cccc(Cl)c2)sc1=O,4280 (inactive)
2,Cc1cc(C(=O)OCC(=O)Nc2ccccc2Cl)c(C)o1,8500 (inactive)
3,CC(C)OC(=O)CN1C(=O)C(=O)c2ccccc21,22400 (active)
4,NC(=O)COc1ccc2c3c(c(=O)oc2c1)CCCCC3,24300 (active)
5,CCN(CC)S(=O)(=O)c1cc(C(=O)Nc2ccccn2)ccc1C,24700 (active)
6,O=C(Cc1cccs1)N1CCCC(c2nc(-c3ccc(S(=O)(=O)N4CCCC4)cc3)no2)C1 (stereo unspecified),16600 (active)
7,CCOc1ccc2nc(Cl)c(C3CC(c4ccccc4)=NN3C(=O)c3cccs3)cc2c1 (stereo unspecified),2410 (inactive)
8,Cc1ccc(Nc2cc(=O)n(C3CCCCC3)c(=O)[nH]2)cc1C,3080 (inactive)
9,CCOC(=O)c1c(CN(C)C)n(-c2ccccc2)c2cc(Br)c(O)cc12,5060 (inactive)
10,CC(C)(C)OC(=O)N1CCN(C(=O)c2[nH]c(C(F)(F)F)nc2-c2ccccc2)CC1,5720 (inactive)
11,O=C(COc1ccc2oc3c(c2c1)CCCC3)Nc1ccccn1,3750 (inactive)
12,O=C(NCCS(=O)(=O)N1CCN(c2ccc(F)cc2)CC1)c1ccc2c(c1)OCO2,4110 (inactive)
13,CC(=O)c1ccc(NC(=O)CSc2nc3ccccc3c(=O)n2CCCN2CCOCC2)cc1,3650 (inactive)
14,COC(=O)C1=CN(C)C=C(C(=O)OC)C1c1ccc(Cl)cc1Cl,3960 (inactive)
15,O=C(NC1CCCC1)C1c2ccccc2OCC(=O)N1CC(F)(F)F (stereo unspecified),6700 (inactive)
16,CCCNC(=O)c1cc(C2CCCCN2C(=O)OC)on1 (stereo unspecified),3000 (inactive)
17,N/C(=N\OC(=O)CC1CCCCC1)c1ccccc1,2550 (inactive)
18,COC(=O)c1ccc(CNC(=O)C2CCC(=O)N(Cc3ccccn3)C2)cc1 (stereo unspecified),4790 (inactive)
19,CCOc1cc2[nH]c(=S)n(Cc3ccc(C(=O)N4CCN(C)CC4)cc3)c(=O)c2cc1OCC,5670 (inactive)

row,Compound,fluorescence intensity
1,O=C(COC(=O)CCc1ccc(S(=O)(=O)N2CCOCC2)cc1)Nc1cccc(Cl)c1,4250 (inactive)
2,Cc1cc(C(=O)OCC(=O)Nc2ccc(F)c(F)c2)c(C)o1,21600 (active)
3,O=C1CCCC2=C1C(c1cccs1)n1nc(SCc3ccccc3)nc1N2 (stereo unspecified),23700 (active)
4,O=C(NC1CCCC1)C1c2ccccc2OCC(=O)N1Cc1ccccc1 (stereo unspecified),5910 (inactive)
5,COc1ccc(NC(=O)CSc2nc3ccccc3c(=O)n2C)cc1,3680 (inactive)
6,O=C(CC(=O)N/N=C\c1ccc(F)cc1)NCCc1ccccc1,3990 (inactive)
7,COc1cc2ccccc2cc1C(=O)Nc1ccc(S(=O)(=O)Nc2cc(C)on2)cc1,18400 (active)
8,CCc1nc2ccc(C(=O)NCc3ccc(OC)cc3)cn2c1N(CC)Cc1cccc(Br)c1,4320 (inactive)
9,CCOC1=C2[C@@H](CN(S(=O)(=O)c3ccc(C)cc3)[C@H]2c2ccccc2F)[C@H]2C(=O)N(Cc3ccccc3)C(=O)[C@H]2C1,4840 (inactive)
10,COc1ccc(NC(=S)N2CCc3cc(OC)c(OC)cc3C2)cc1,5760 (inactive)
11,COCOc1cccc(CN2CCC(C)(Oc3ccc(SC)cc3)C2)c1 (stereo unspecified),3010 (inactive)
12,CN(C)C(CNC(=O)c1cccc(C#N)c1)c1ccco1 (stereo unspecified),3360 (inactive)
13,CCCNC(=O)C1(C)CCN(C(=O)c2cc(F)ccc2C)C1 (stereo unspecified),3600 (inactive)
14,CCOC(=O)C1CCN(C(=O)COc2cccc3ccccc23)CC1,5570 (inactive)
15,Cc1ccc(C(=O)OCC(=O)NCc2ccc3c(c2)OCO3)s1,3100 (inactive)
16,COc1ccc(OC)c(NC(=S)N2CCc3ccccc3C2)c1,2080 (inactive)
17,CCC1OC(C2CC2)CC2=C1C(=O)OC(C)(C)O2 (stereo unspecified),5440 (inactive)
18,CCCSc1nsc(N)n1,17300 (active)
